Assay results: PubChem BioAssay AID652105 (National Center for Advancing Translational Sciences (NCATS), 2013)
About 4,100 (1.2%) of roughly 330,000 compounds were called active. Another 2% or so got no clear call; they are omitted. What follows is part of a selection rich in actives, with near analogues and random picks from the rest. Unmarked numbers belong to inactive results. Rule for the calls: active = max response of -50% or lower; inconclusive = between -30% and -50%; inactive = -30% or higher.

Each compound was assayed against Phosphatidylinositol 5-phosphate 4-kinase type-2 alpha (Homo sapiens) (UniProt P48426) (assay: qHTS for Inhibitors of phosphatidylinositol 5-phosphate 4-kinase (PI5P4K)). Details: PI5P4Kalpha enzyme, ADP-Glo luminescence, 60 min; stronger effect = lower value.
Chain of Phosphatidylinositol 5-phosphate 4-kinase type-2 alpha (Homo sapiens) (P48426 whole entry, looked up): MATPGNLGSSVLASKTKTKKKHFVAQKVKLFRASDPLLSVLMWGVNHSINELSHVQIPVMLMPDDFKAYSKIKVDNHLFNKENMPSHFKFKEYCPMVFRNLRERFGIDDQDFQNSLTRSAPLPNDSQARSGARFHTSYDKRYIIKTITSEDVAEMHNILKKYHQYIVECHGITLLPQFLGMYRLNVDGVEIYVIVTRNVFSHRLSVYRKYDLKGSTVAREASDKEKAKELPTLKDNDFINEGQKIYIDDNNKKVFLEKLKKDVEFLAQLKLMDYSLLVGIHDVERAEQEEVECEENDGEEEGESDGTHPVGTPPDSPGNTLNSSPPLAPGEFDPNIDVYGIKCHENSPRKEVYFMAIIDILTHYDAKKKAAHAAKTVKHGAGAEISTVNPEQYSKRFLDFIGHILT
Outline: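 Luminescence from ADP-Glo served as readout of PI5P4Kalpha activity in a qHTS format. Reaction: enzyme, substrate, compound, ATP at 5 microM final, 60 min at RT.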
% is set by controls: 0 for no effect and ±100 for the full control effect.
Note: value at the top dose of about 77 µM.

Row | SMILES | max response
1 | C=CCOc1cccc(C2C(C(=O)c3ccc(C)o3)=C(O)C(=O)N2CCN2CCOCC2)c1 (centres undefined) | 2.35%
2 | Cc1ccc(CSCC(=O)N(C)CC(=O)Nc2cccc(F)c2)cc1 | 4.92%
3 | Cc1cccc(C(=O)OCC(=O)Nc2sc3c(c2C#N)CCC3)c1 | -29.9%
4 | O=C(/C=C/c1ccc2c(c1)OCCO2)c1ccc(O)cc1 | -20.1%
5 | O=C(/C=C/c1c(F)cccc1Cl)Nc1nn[nH]n1 | -56.7% (active)
6 | Cc1ccc(Cn2c(C)nc3c(c2=O)c2nc4ccccc4nc2n3Cc2ccco2)cc1 | -62.3% (active)
7 | N#Cc1cccc(NC(=O)c2cc(C3CCCCN3C(=O)CCc3ccccc3)on2)c1 (centres undefined) | -3.06%
8 | O=C1/C(=C/c2ccc(F)cc2)SC(=S)N1NS(=O)(=O)c1ccccc1 | -65.3% (active)
9 | C#CCN(C[C@@H]1[C@@H](OC(=O)NC2CC2)[C@@H](OC(=O)NC2CC2)Cn2c(=O)ccc(=O)n21)S(=O)(=O)c1ccc(C)cc1 | -1.14%
10 | COc1cccc(/C=C2\SC(=S)N(CCCC(=O)N3CCOCC3)C2=O)c1 | 1.86%
11 | CC(C)Cn1cc(-c2cncc3nccn23)cn1 | 1.47%
12 | CC(C)C[C@@H]1COc2cc(N3CCC[C@@H]3CO)ccc2S(=O)(=O)N1 | 2.99%
13 | Oc1[nH]c2ccccc2c1N=Nc1c(F)c(F)c(F)c(F)c1F | 1.14%
14 | CC(C)CN1C(=O)CN(S(C)(=O)=O)CC1(C)C(=O)NCc1ccccc1 (centres undefined) | -3.28%
15 | COCCN1C=C2C(=O)C(C)(OC(=O)C3CCCC3)C(=O)C=C2C=C1c1ccsc1 (centres undefined) | -2.59%
16 | CCc1c(C)[nH]c(=S)c(C#N)c1C | -67.1% (active)
17 | O=C(OCc1ccccc1)N1CCC2CC1c1ccc(-c3ccc4c(c3)OCO4)cc12 (centres undefined) | 14.4%
18 | CCOc1ccc(-n2c(O)c(/C=N/Nc3nc(C)cc(C)n3)c3ccccc3c2=O)cc1 | 3.69%
19 | O=C(CSc1nnnn1C1CCCC1)N1CCCCC1 | 1.79%
20 | CCCNC(=O)C1(C)CCN(Cc2csc(-c3ccc(Cl)cc3)n2)C1 (centres undefined) | -11.7%
21 | COCc1cccc(-c2csc(C(O)c3ccc(F)cc3)n2)c1 (centres undefined) | 0.323%

Row | SMILES | max response
22 | COc1cc(OC)c(C(=O)NNC(=O)c2ccc(NS(=O)(=O)c3cccs3)cc2)cc1OC | -9.62%
23 | O=C1c2ccccc2-c2ccccc2NC1O (centres undefined) | -1.89%
24 | O=C(/C=C/c1ccc(F)cc1)NCCNC(=O)/C=C/c1ccc(F)cc1 | 3.31%
25 | Cc1ccc(C(=O)O)cc1-c1ccc(/C=C2\SC(=O)N(CC(=O)Nc3ccc4c(c3)OCO4)C2=O)o1 | -59.9% (active)
26 | CN1CCN(c2ccc3c(c2)OC[C@H](Cc2ccccc2)NS3(=O)=O)CC1 | 6.74%
27 | O=C(NCc1cccc(C(F)(F)F)c1)c1ccc2sc(COCCO)nc2c1 | -7.68%
28 | CC[C@@H]1Cc2cc(O)ccc2C2=C1c1ccc(O)cc1C[C@H]2CC | -54.7% (active)
29 | COc1ccc(C(NC(=O)C2CCN(CCCc3ccccc3)CC2)c2cccs2)cc1 (centres undefined) | -1.92%
30 | COc1ccc(-c2coc3c(C(=O)NC(C)C)cccc23)c(C)c1 | -1.18%
31 | Fc1ccccc1/C=N/n1c(-c2cccnc2)n[nH]c1=S | 5.87%
32 | CC(=O)Oc1ccc(Cn2c(C)c(C(=O)NCc3ccc(C#N)cc3)sc2=O)cc1 | 2.41%
33 | COc1ccc(OC)c(CN2C(=O)CCC2(C)c2nnnn2Cc2ccccc2)c1 (centres undefined) | 2.57%
34 | Nc1ccc2[nH]c(=S)sc2c1 | -73.9% (active)
35 | Cc1cccc(-c2cnc(C(O)c3ccc4ccccc4c3)[nH]2)c1 (centres undefined) | -4.33%
36 | O=C(Nc1ccc(N2CCOCC2)cc1)c1cccc2c(-c3ccc(F)c(F)c3)coc12 | 5.02%
37 | Cc1cc(=O)n2[nH]c(-c3sccc3-n3c(C)ccc3C)cc2n1 | -57.4% (active)
38 | CN(C)c1cccc(NC(=O)c2ccc(-c3ccc(F)c(F)c3)c3ccoc23)c1 | 2.45%
39 | COc1ccc(-c2cc(NC(C)=O)c3ncc(-c4cc(OC)c(OC)c(OC)c4)n3c2)cn1 | -8.79%
40 | COCCCNC(=O)c1ccc(-c2c(C)noc2C)c2ccoc12 | -2.64%
41 | Nc1ncnc2c1ncn2[C@@H]1O[C@H](C(=O)N2CCCN(Cc3ccccc3F)CC2)[C@@H](O)[C@H]1O | 1.03%
42 | CCCCOCCCNC(=O)C[C@@H]1C[C@@]2(C(=O)OCC)CCCC=C2N(CCC2=CCCCC2)C1=O | 1.62%

Row | SMILES | max response
43 | CC(=O)c1sc2nc(SCC(=O)N3CCCCC3)[nH]c(=O)c2c1C | -59.2% (active)
44 | Cc1cc2nc(-c3ccc(F)cc3)c(Cc3ccsc3)n2c(C)c1Br | 7.62%
45 | O=[N+]([O-])c1ccc(CN2CC(N3CCC(c4ccccc4)CC3)CS2(=O)=O)cc1 (centres undefined) | 5.16%
46 | c1ccc(-c2cc(-c3nnc4sc(-c5ccccn5)nn34)[nH]n2)cc1 | -57.7% (active)
47 | CN1OC[C@@H]2CN(C(=O)c3cccnc3)[C@H](c3ccc(N4CCCCC4)cc3)C[C@@H]21 | -1.25%
48 | Cc1ccc(/C=N/NC(=O)c2cc3ccccc3cc2O)o1 | -60.2% (active)
49 | COC(=O)c1ccc2nc(-c3ccccc3)c(Cc3ccc(OC)cc3C)n2c1 | -3.87%
50 | OC(c1ccc(Cl)c(F)c1)c1ncc(-c2ccccc2Cl)[nH]1 (centres undefined) | 10.9%
51 | CCCCC[C@@H]1C=C(C(=O)OCC)[C@H](c2ccccc2)N1S(=O)(=O)c1ccc(C)cc1 | 8.7%
52 | COc1ccc(/C=C(\C#N)C(=O)OCC(=O)N(C)C2CCS(=O)(=O)C2)cc1 (centres undefined) | 4.63%
53 | CCOC(=O)C1=CCC(c2ccc(F)cc2)N(S(=O)(=O)c2ccc(C)cc2)C1 (centres undefined) | 8.18%
54 | O=C(/C=C/[C@H]1O[C@@H](n2ccc(=O)[nH]c2=O)[C@H](O)[C@@H]1O)NCc1ccccn1 | 2%
55 | CC(=O)Nc1cccc(-c2cc(NC=O)c3ncc(-c4ccc(F)c(Cl)c4)n3c2)c1 | -70.3% (active)
56 | S=C(NCCc1ccccc1)Nc1ccccc1 | -4.55%
57 | O=C(Cc1c(F)cccc1Cl)Nc1ccc(-n2cnnn2)cc1 | 4.15%
58 | CCC1(C)Cc2c(sc3[nH]c(=S)n(Cc4ccccc4)c(=O)c23)CO1 (centres undefined) | -15.7%
59 | Cc1ccc(S(=O)(=O)NCCSc2ccccc2)cc1[N+](=O)[O-] | -4.48%
60 | Cc1ccc(/C=N/NC(=S)NC2CCCCC2)o1 | -0.109%
61 | COc1cccc2sc(NNC(=O)c3nc4ccccc4s3)nc12 | -61.5% (active)
62 | O=C(c1cc(-c2ccco2)nc2ccccc12)N(Cc1nnc(-c2ccc(Cl)cc2)o1)C1CC1 | -72.6% (active)
63 | COC(=O)C1(C(=O)OC)C[C@H](c2ccccc2)N(Cc2ccccc2OC)[C@@H]1c1ccccc1 | 15.9%

Row | SMILES | max response
64 | COc1ccc(NC(=O)CNC(=O)Cc2ccccc2)cc1OC | -2.31%
65 | O=C1NC[C@@H](CCCCN2CCN(CCc3ccc(O)cc3)C(=O)C2=O)N(CC2CCCCC2)C1=O | -1.17%
66 | O[C@H]1C[C@H](c2ccc(Cl)cc2)N(Cc2cccs2)C[C@@H]1n1cc(C2CC2)nn1 | 16.1%
67 | CCS(=O)(=O)C1=NSC2=NC(=O)/C(=C\c3cc(C)n(-c4cccc(OC)c4)c3C)C(=N)N21 | -20.4%
68 | C=CCC[C@H](CCCCC)OC(=O)/C=C/[C@H](O)[C@@H](O)C[C@@H](O)CC=C | 17.1%
69 | COCCNC(=O)Nc1ccc2nc(-c3ccco3)c(-c3ccco3)nc2c1 | -88.9% (active)
70 | CCOC(=O)[C@]12CCCC=C1N(CCC1=CCCCC1)C(=O)[C@H](CC(=O)NCCCOC)C2 | -1.91%
71 | CS(=O)(=O)c1ccc2nc(NC(=O)C3C4C=CC(C4)C3C(=O)O)sc2c1 (centres undefined) | -8.9%
72 | O=S(=O)(c1ccc(NC(=S)NN=C(C2CC2)C2CC2)cc1)N1CCOCC1 | -67.5% (active)
73 | CCOC(=O)c1ccc2c(c1)nc(C)n2CC | 0.903%
74 | CC1=NN(c2ccc(Cl)c(C(=O)O)c2)C(=O)/C1=C/c1ccc(-c2ccccc2[N+](=O)[O-])o1 | -9.29%
75 | CC(OC(=O)CNC(=O)c1ccc(Cl)c([N+](=O)[O-])c1)C(=O)NCc1ccco1 (centres undefined) | -12%
76 | COc1ccc(C(C)(NC(C)=O)c2nc(-c3ccc(S(C)(=O)=O)cc3)cs2)cc1 (centres undefined) | -2.22%
77 | O=C(O)c1ccc2c(=O)n3c(nc2c1)/C(=C/c1ccc(Cl)c([N+](=O)[O-])c1)CC3 | -16.4%
78 | COCc1c(N)c(C)nc(Cl)c1C#N | -79.4% (active)
79 | COC(=O)c1ccc2nc(-c3cccc(Br)c3)c(Cc3ccccc3C(F)(F)F)n2c1 | 4.18%
80 | O=S1(=O)C[C@@H](N2CCN(CCO)CC2)[C@H](COCc2ccccc2)N1 | -1.64%
81 | NC(c1csc(NC(=O)Nc2cccc(C(F)(F)F)c2)n1)C1CCCCC1 (centres undefined) | 10.5%
82 | Cc1nn(CC(=O)N/N=C/c2ccc(F)cc2)c(C)c1[N+](=O)[O-] | -2.33%
83 | CCCCNC(=O)C[C@@H]1C[C@@]2(C(=O)OCC)CCC=C2N(Cc2cccc3ccccc23)C1=O | 3.26%
84 | OC[C@@H]1CN(Cc2ccc3c(c2)OCO3)C[C@H](n2cnc3c(NCc4ccco4)ncnc32)O1 | -4.15%
